{"source": "paper PMC8384837", "about": "“Expanding the binding specificity for RNA recognition by a PUF domain”", "assay_in_all_cases": "yeast three-hybrid, YBZ-1, SC-Leu-His + 0.5 mM 3-AT, 4 days", "conditions_in_all_cases": "tags: N-Gal4 AD-HA kept; label: inside an RPR1-promoter hybrid RNA with tandem MS2 sites; ssRNA", "key": {"PUM1 PUF domain R5-RYV": {"molecular_target": "PUM1 PUF domain R5-RYV (Homo sapiens, UniProt Q14671 828-1176, C1007R;R1008Y;Q1011V)", "in_short": "(§1)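 The interaction score is the log change in variant frequency from input to selection. Scores were computed in log2 with a pseudocount of 1 for absent variants, using Illumina sequencing of PCR-amplified repeat regions. The input came from four days on SC-Leu and the selection from four days on SC-Leu-His + 0.5 mM 3-AT. The cells were strain YBZ-1 (LexA–MS2 coat fusion, HIS3 reporter) co-expressing Pumilio-1 PUF domain libraries and matching RNA elements from a centromeric plasmid.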"}, "PUM1 PUF domain R5-FRT": {"molecular_target": "PUM1 PUF domain R5-FRT (Homo sapiens, UniProt Q14671 828-1176, C1007F;Q1011T)", "in_short": "as §1"}, "PUM1 PUF domain R1-KKV": {"molecular_target": "PUM1 PUF domain R1-KKV (Homo sapiens, UniProt Q14671 828-1176, S863K;R864K;Q867V)", "in_short": "as §1"}, "PUM1 PUF domain R5-VHM": {"molecular_target": "PUM1 PUF domain R5-VHM (Homo sapiens, UniProt Q14671 828-1176, C1007V;R1008H;Q1011M)", "in_short": "as §1"}, "PUM1 PUF domain R5-WHA": {"molecular_target": "PUM1 PUF domain R5-WHA (Homo sapiens, UniProt Q14671 828-1176, C1007W;R1008H;Q1011A)", "in_short": "as §1"}, "PUM1 PUF domain R8-MHP": {"molecular_target": "PUM1 PUF domain R8-MHP (Homo sapiens, UniProt Q14671 828-1176, N1122M;Y1123H;Q1126P)", "in_short": "as §1"}, "PUM1 PUF domain R8-HFD": {"molecular_target": "PUM1 PUF domain R8-HFD (Homo sapiens, UniProt Q14671 828-1176, N1122H;Y1123F;Q1126D)", "in_short": "as §1"}, "PUM1 PUF domain R1-NKK": {"molecular_target": "PUM1 PUF domain R1-NKK (Homo sapiens, UniProt Q14671 828-1176, S863N;R864K;Q867K)", "in_short": "as §1"}, "PUM1 PUF domain R1-GVK": {"molecular_target": "PUM1 PUF domain R1-GVK (Homo sapiens, UniProt Q14671 828-1176, S863G;R864V;Q867K)", "in_short": "as §1"}, "PUM1 PUF domain R1-GHR": {"molecular_target": "PUM1 PUF domain R1-GHR (Homo sapiens, UniProt Q14671 828-1176, S863G;R864H;Q867R)", "in_short": "as §1"}, "PUM1 PUF domain R5-QCC": {"molecular_target": "PUM1 PUF domain R5-QCC (Homo sapiens, UniProt Q14671 828-1176, C1007Q;R1008C;Q1011C)", "in_short": "as §1"}, "PUM1 PUF domain R3-YRC": {"molecular_target": "PUM1 PUF domain R3-YRC (Homo sapiens, UniProt Q14671 828-1176, C935Y;Q939C)", "in_short": "as §1"}, "PUM1 PUF domain R3-GPK": {"molecular_target": "PUM1 PUF domain R3-GPK (Homo sapiens, UniProt Q14671 828-1176, C935G;R936P;Q939K)", "in_short": "as §1"}, "PUM1 PUF domain R4-ANY": {"molecular_target": "PUM1 PUF domain R4-ANY (Homo sapiens, UniProt Q14671 828-1176, N971A;H972N;Q975Y)", "in_short": "as §1"}, "PUM1 PUF domain R4-CPT": {"molecular_target": "PUM1 PUF domain R4-CPT (Homo sapiens, UniProt Q14671 828-1176, N971C;H972P;Q975T)", "in_short": "as §1"}, "PUM1 PUF domain R7-KTE": {"molecular_target": "PUM1 PUF domain R7-KTE (Homo sapiens, UniProt Q14671 828-1176, S1079K;N1080T)", "in_short": "as §1"}, "PUM1 PUF domain R7-EYN": {"molecular_target": "PUM1 PUF domain R7-EYN (Homo sapiens, UniProt Q14671 828-1176, S1079E;N1080Y;E1083N)", "in_short": "as §1"}, "PUM1 PUF domain R7-RGN": {"molecular_target": "PUM1 PUF domain R7-RGN (Homo sapiens, UniProt Q14671 828-1176, S1079R;N1080G;E1083N)", "in_short": "as §1"}, "PUM1 PUF domain R6-SWD": {"molecular_target": "T1, PUM1 PUF domain R6-SWD (Homo sapiens, UniProt Q14671 828-1176, N1043S;Y1044W;Q1047D)", "T1 sequence": "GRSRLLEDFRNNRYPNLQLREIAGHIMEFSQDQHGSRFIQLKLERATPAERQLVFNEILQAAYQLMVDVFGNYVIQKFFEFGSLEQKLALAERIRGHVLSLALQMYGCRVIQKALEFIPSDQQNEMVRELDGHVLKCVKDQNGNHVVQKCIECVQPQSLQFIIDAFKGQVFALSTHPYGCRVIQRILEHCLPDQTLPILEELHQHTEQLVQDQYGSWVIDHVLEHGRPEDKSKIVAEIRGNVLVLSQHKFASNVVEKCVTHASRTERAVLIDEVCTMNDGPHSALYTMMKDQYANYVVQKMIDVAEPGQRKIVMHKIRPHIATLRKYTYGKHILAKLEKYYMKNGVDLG", "in_short": "as §1"}, "PUM1 PUF domain R5-RAM": {"molecular_target": "PUM1 PUF domain R5-RAM (Homo sapiens, UniProt Q14671 828-1176, C1007R;R1008A;Q1011M)", "in_short": "as §1"}}}
{"sequence": "GGCUAGAACUAGUGGAUCCCCCGGCGCCCGGCGGCUCGAGCCCGGGUAAGUGUUAAUAGUCUGCAUGCCGCCGGGCGCCAUGCCUGCAGGUCGACUCUAGAAAACAUG", "values": [{"measurement": "binding signal", "setting": "PUM1 PUF domain R5-RYV", "value": "4.93 log2 enrichment (interaction score)"}, {"measurement": "binding signal", "setting": "PUM1 PUF domain R5-FRT", "value": "1.56 log2 enrichment (interaction score)"}]}
{"sequence": "GGCUAGAACUAGUGGAUCCCCCGGCGCCCGGCGGCUCGAGCCCGGGUAAGUGUAAAUAGUCUGCAUGCCGCCGGGCGCCAUGCCUGCAGGUCGACUCUAGAAAACAUG", "values": [{"measurement": "binding signal", "setting": "PUM1 PUF domain R1-KKV", "value": "2.4 log2 enrichment (interaction score)"}, {"measurement": "binding signal", "setting": "PUM1 PUF domain R5-VHM", "value": "2.73 log2 enrichment (interaction score)"}, {"measurement": "binding signal", "setting": "PUM1 PUF domain R5-WHA", "value": "1.08 log2 enrichment (interaction score)"}, {"measurement": "binding signal", "setting": "PUM1 PUF domain R5-RYV", "value": "1.83 log2 enrichment (interaction score)"}]}
{"sequence": "GGCUAGAACUAGUGGAUCCCCCGGCGCCCGGCGGCUCGAGCCCGGGUAAGCGUAAAUAGUCUGCAUGCCGCCGGGCGCCAUGCCUGCAGGUCGACUCUAGAAAACAUG", "values": [{"measurement": "binding signal", "setting": "PUM1 PUF domain R8-MHP", "value": "2.6 log2 enrichment (interaction score)"}, {"measurement": "binding signal", "setting": "PUM1 PUF domain R8-HFD", "value": "2.46 log2 enrichment (interaction score)"}]}
{"sequence": "GGCUAGAACUAGUGGAUCCCCCGGCGCCCGGCGGCUCGAGCCCGGGUAAGUGUAAAUGGUCUGCAUGCCGCCGGGCGCCAUGCCUGCAGGUCGACUCUAGAAAACAUG", "values": [{"measurement": "binding signal", "setting": "PUM1 PUF domain R1-NKK", "value": "3.03 log2 enrichment (interaction score)"}]}
{"sequence": "GGCUAGAACUAGUGGAUCCCCCGGCGCCCGGCGGCUCGAGCCCGGGUAAGUGUAAAUUGUCUGCAUGCCGCCGGGCGCCAUGCCUGCAGGUCGACUCUAGAAAACAUG", "values": [{"measurement": "binding signal", "setting": "PUM1 PUF domain R1-GVK", "value": "2 log2 enrichment (interaction score)"}, {"measurement": "binding signal", "setting": "PUM1 PUF domain R1-GHR", "value": "1.34 log2 enrichment (interaction score)"}]}
{"sequence": "GGCUAGAACUAGUGGAUCCCCCGGCGCCCGGCGGCUCGAGCCCGGGUAAGUGUGAAUAGUCUGCAUGCCGCCGGGCGCCAUGCCUGCAGGUCGACUCUAGAAAACAUG", "values": [{"measurement": "binding signal", "setting": "PUM1 PUF domain R5-RYV", "value": "2.35 log2 enrichment (interaction score)"}, {"measurement": "binding signal", "setting": "PUM1 PUF domain R5-QCC", "value": "3.84 log2 enrichment (interaction score)"}]}
{"sequence": "GGCUAGAACUAGUGGAUCCCCCGGCGCCCGGCGGCUCGAGCCCGGGUAAGUGUAAGUAGUCUGCAUGCCGCCGGGCGCCAUGCCUGCAGGUCGACUCUAGAAAACAUG", "values": [{"measurement": "binding signal", "setting": "PUM1 PUF domain R3-YRC", "value": "4.22 log2 enrichment (interaction score)"}]}
{"sequence": "GGCUAGAACUAGUGGAUCCCCCGGCGCCCGGCGGCUCGAGCCCGGGUAAGUGUAAUUAGUCUGCAUGCCGCCGGGCGCCAUGCCUGCAGGUCGACUCUAGAAAACAUG", "values": [{"measurement": "binding signal", "setting": "PUM1 PUF domain R3-GPK", "value": "3.25 log2 enrichment (interaction score)"}]}
{"sequence": "GGCUAGAACUAGUGGAUCCCCCGGCGCCCGGCGGCUCGAGCCCGGGUAAGUGUAUAUAGUCUGCAUGCCGCCGGGCGCCAUGCCUGCAGGUCGACUCUAGAAAACAUG", "values": [{"measurement": "binding signal", "setting": "PUM1 PUF domain R4-ANY", "value": "3.22 log2 enrichment (interaction score)"}, {"measurement": "binding signal", "setting": "PUM1 PUF domain R4-CPT", "value": "3.09 log2 enrichment (interaction score)"}]}
{"sequence": "GGCUAGAACUAGUGGAUCCCCCGGCGCCCGGCGGCUCGAGCCCGGGUAAGUCUAAAUAGUCUGCAUGCCGCCGGGCGCCAUGCCUGCAGGUCGACUCUAGAAAACAUG", "values": [{"measurement": "binding signal", "setting": "PUM1 PUF domain R7-KTE", "value": "2.46 log2 enrichment (interaction score)"}, {"measurement": "binding signal", "setting": "PUM1 PUF domain R7-EYN", "value": "3.13 log2 enrichment (interaction score)"}, {"measurement": "binding signal", "setting": "PUM1 PUF domain R7-RGN", "value": "3.02 log2 enrichment (interaction score)"}]}
{"sequence": "GGCUAGAACUAGUGGAUCCCCCGGCGCCCGGCGGCUCGAGCCCGGGUAAGUGUACAUAGUCUGCAUGCCGCCGGGCGCCAUGCCUGCAGGUCGACUCUAGAAAACAUG", "values": [{"measurement": "binding signal", "setting": "PUM1 PUF domain R4-CPT", "value": "1.75 log2 enrichment (interaction score)"}]}
{"sequence": "GGCUAGAACUAGUGGAUCCCCCGGCGCCCGGCGGCUCGAGCCCGGGUAAGUGGAAAUAGUCUGCAUGCCGCCGGGCGCCAUGCCUGCAGGUCGACUCUAGAAAACAUG", "values": [{"measurement": "binding signal", "setting": "PUM1 PUF domain R6-SWD", "value": "5.64 log2 enrichment (interaction score)"}]}
{"sequence": "GGCUAGAACUAGUGGAUCCCCCGGCGCCCGGCGGCUCGAGCCCGGGUAAGUGUCAAUAGUCUGCAUGCCGCCGGGCGCCAUGCCUGCAGGUCGACUCUAGAAAACAUG", "values": [{"measurement": "binding signal", "setting": "PUM1 PUF domain R5-WHA", "value": "3.04 log2 enrichment (interaction score)"}, {"measurement": "binding signal", "setting": "PUM1 PUF domain R5-RYV", "value": "5.29 log2 enrichment (interaction score)"}, {"measurement": "binding signal", "setting": "PUM1 PUF domain R5-FRT", "value": "2.21 log2 enrichment (interaction score)"}, {"measurement": "binding signal", "setting": "PUM1 PUF domain R5-RAM", "value": "2.69 log2 enrichment (interaction score)"}]}
{"sequence": "GGCUAGAACUAGUGGAUCCCCCGGCGCCCGGCGGCUCGAGCCCGGGUAAGUGUAAAUCGUCUGCAUGCCGCCGGGCGCCAUGCCUGCAGGUCGACUCUAGAAAACAUG", "values": [{"measurement": "binding signal", "setting": "PUM1 PUF domain R1-GVK", "value": "3.43 log2 enrichment (interaction score)"}, {"measurement": "binding signal", "setting": "PUM1 PUF domain R1-NKK", "value": "4.39 log2 enrichment (interaction score)"}, {"measurement": "binding signal", "setting": "PUM1 PUF domain R1-GHR", "value": "2.23 log2 enrichment (interaction score)"}]}
